Test results published in PubChem BioAssay (NCI).
The panel holds about 83,000 compounds, 20% with a hit somewhere; the sample as a whole holds those more often.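 48-hour exposure, single concentration, 96-well plates; percent growth endpoint where 0 means no net growth. Active: below 10.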 Values without a mark were called inactive. Calls of active or inactive are those of the source.

What was measured:
Test in all cases: NCI-60 one-dose screen, 48 h (100 = growth as untreated, 0 = no growth, -100 = all killed)
Conditions in all cases: 10 µM unless noted
[1] = test system: NCI-H23 lung
[2] = test system: NCI-H226 lung
[3] = test system: NCI-H322M lung
[4] = test system: HOP-62 NSCLC
[5] = test system: NCI-H460 lung
[6] = test system: HOP-92 NSCLC
[7] = test system: NCI-H522 lung
[8] = test system: A549/ATCC NSCLC
[9] = test system: 786-0 renal
[10] = test system: COLO 205 colon
[11] = test system: DU-145 prostate
[12] = test system: K-562 leukemia
[13] = test system: MALME-3M melanoma
[14] = test system: MDA-MB-231 breast
[15] = test system: RXF 393 renal
[16] = test system: SF-268 CNS
[17] = test system: SF-295 CNS
[18] = test system: SF-539 CNS
[19] = test system: UACC-257 melanoma
[20] = test system: M14 melanoma

| Compound | growth [1] | growth [2] | growth [3] | growth [4] | growth [5] | growth [6] | growth [7] | growth [8] | growth [9] | growth [10] | growth [11] | growth [12] | growth [13] | growth [14] | growth [15] | growth [16] | growth [17] | growth [18] | growth [19] | growth [20] |
| --- | --- | --- | --- | --- | --- | --- | --- | --- | --- | --- | --- | --- | --- | --- | --- | --- | --- | --- | --- | --- |
| CC1CN=C(c2cccc(-c3ccc(-c4ccccc4)o3)c2)N1 (stereo not given) | 27.6% | 30% | 4.39% (active) | 39.9% | -25.5% (active) | -13.1% (active) | -64.5% (active) | 12.2% | -43.6% (active) | -82.6% (active) | 37.4% | -38.2% (active) | -85.2% (active) | -51.5% (active) | -67.8% (active) | 3.07% (active) | -49.1% (active) | -72.2% (active) | -58.5% (active) | -67.2% (active) |
| COc1cc2c(c(OC)c1OC)C(=O)CC(c1cccc(NC(=O)c3ccccc3Br)c1)O2 (stereo not given) | 98.4% | 84.8% | 96% | 97.4% | 90.4% | 65.2% | 66.7% | 88.1% | 103% | 116% | 97.1% | 70.2% | 105% | 98.6% | 99.4% | 90.5% | 92.5% | 96.5% | 90.1% | 97.8% |
| COc1ccc(-c2oc(=O)ccc2-c2cc(OC)c(OC)c(OC)c2)cc1O | 49% | 64.1% | 41.6% | -15.8% (active) | 4.04% (active) | 103% | -0.118% (active) | 26% | 20.5% | 45.2% | 6.81% (active) | -9.26% (active) | 37.8% | 38.6% | -38.7% (active) | 24.9% | -17.8% (active) | -13.7% (active) | 47.3% | -62.5% (active) |
| Cc1ccc(/C=C2\CN(C(=O)C(Cl)Cl)C/C(=C\c3ccc(C)cc3)C2=O)cc1 | -35.9% (active) | -11.7% (active) | -53.7% (active) | -16.4% (active) | -56.1% (active) | -47.9% (active) | -37.3% (active) | 2.86% (active) | -68.6% (active) | -63% (active) | -82.7% (active) | -0.0477% (active) | -56.5% (active) | -3.27% (active) | -88.1% (active) | -20.4% (active) | -7.46% (active) | -86.4% (active) | -33.1% (active) | -65.6% (active) |
| CCN1CCN(CC(=O)Nc2nc3ccc(NCc4ccc(Br)cc4)cc3s2)CC1 | 70.4% | 64.6% | 84.9% | 64.8% | 26.3% | 40.9% | 99.5% | 64.5% | 61.3% | -48.9% (active) | 83.9% | -49.7% (active) | -68.2% (active) | 45.6% | 63.9% | 72.1% | 86.4% | 39.2% | 17.7% | -56.2% (active) |
| CCN(C(=O)N1CCN(c2cc3c(cc2F)c(=O)c(C(=O)O)cn3C2CC2)CC1)c1nc(-c2ccc(C)cc2)cs1 | 6.95% (active) | 3.21% (active) | 10.3% | 5.92% (active) | 8.41% (active) | -12% (active) | 3.2% (active) | 16.1% | 15.6% | -21.2% (active) | 23.6% | 16% | 14.7% | 6.79% (active) | 21.8% | 21% | -3.48% (active) | 20.2% | 14.6% | 19.6% |
| O=C(N/N=C/c1ccc([N+](=O)[O-])cc1)c1ccc2nc(-c3ccc(Cl)cc3)[nH]c2c1 | 16.2% | 54.8% | 70.1% | 44.8% | 5.44% (active) | 59.7% | 33% | 34.5% | 49% | 2.28% (active) | 42% | 9.68% (active) | 7.79% (active) | 76.9% | 31.6% | 48.5% | 21.7% | 41.7% | 25.1% | 25.9% |
| CN1CCN(Cc2ccc(NC(=O)c3cncc(C#Cc4cncc5ncccc45)c3)cc2C(F)(F)F)CC1 | 15% | 12.7% | 18% | 10.4% | -47.3% (active) | -34.9% (active) | 19.7% | 17.7% | 38.3% | -23% (active) | 34.4% | -8.35% (active) | -14.4% (active) | 5.93% (active) | 8.21% (active) | 33.7% | 32.9% | -31.8% (active) | 6.41% (active) | -51.1% (active) |
| COc1ccc(/C=C/C(=O)c2ccc(Nc3nc(Nc4ccc(F)cc4)nc(Nc4ccc(Cl)cc4)n3)cc2)cc1 | 93.3% | 122% | 152% | 112% | 94.2% | 44.7% | 61.9% | 90.5% | 92.6% | 96% | 104% | 85.4% | 164% | 95.3% | 1.27% (active) | 100% | 81.8% | 109% | 107% | 95.2% |
| CCOC(=O)c1c2c(n3ccccc13)C(=O)c1ncccc1C2=O | 4.7% (active) | 9.64% (active) | 11.4% | -11.7% (active) | 1.12% (active) | 28.4% | -22.2% (active) | 8.27% (active) | 2.37% (active) | 20.7% | 8.05% (active) | 11.2% | 18.1% | 13.4% | 25% | 20% | 22.3% | -2.14% (active) | -3.95% (active) | -37.6% (active) |
| O[C@@H](c1cc(C(F)(F)F)nc2c(C(F)(F)F)cccc12)[C@H]1CCCCN1 | 81.5% | 94.6% | 71.5% | 56.1% | 35.6% | 12.3% | 40% | 66% | 46.3% | 67.9% | 65.8% | 15.8% | 99% | 14.5% | 55.2% | 54.7% | 95.7% | 85.6% | 65.5% | 71.6% |
| CC(C)CCSc1nc(Nc2ccccc2)c(C#N)c(-c2ccccc2)n1 | 50.1% | 90.3% | 34.3% | 19.7% | 14.6% | 21.8% | 69.8% | 14.8% | 8.79% (active) | 46% | 61.9% | 48.6% | 37.4% | 8.82% (active) | 23.1% | 60% | 32% | 18.4% | 88.2% | 71.4% |
| COc1ccc(C(c2cc(OC)c(OC)c(OC)c2)N2CCCC2)cc1 (stereo not given) | 85.3% | 87.6% | 87.5% | 79.5% | 84.3% | 85.5% | 58.5% | 77.7% | 93.4% | 71.2% | 103% | 25.3% | 85.3% | 80.8% | 103% | 84.3% | 69.7% | 95.7% | 74.6% | 60.1% |
| CN(C)c1ccc(-c2cc(-c3ccc(Nc4nc(Nc5ccc(Cl)cc5)nc(Nc5ccc(Cl)cc5)n4)cc3)nc(N)c2C#N)cc1 | 87.8% | 107% | 115% | 73% | 86.3% | 46.3% | 87.6% | 72.3% | 72.4% | 69.8% | 95.8% | 68.4% | 81.8% | 77.4% | 37.1% | 94.9% | 64% | 77.9% | 99.1% | 71.4% |
| COc1ccc2nc(SCC(=O)Nc3ccccc3C)[nH]c2c1 | 101% | 92.2% | 90% | 90% | 104% | 83.2% | 87.9% | 84% | 99.9% | 113% | 105% | 97.5% | 96.9% | 98.6% | 105% | 102% | 93% | 101% | 90% | 101% |
